Assay results: PubChem BioAssay AID588397 (National Center for Advancing Translational Sciences (NCATS), 2011)
Hit rate of the full screen: of about 1,300 compounds, about 1,000 (77%) were called active. About 7% were inconclusive and are not listed. Calls come from the whole dose curve; as a rule, active = well fitted inhibition curve with a large enough effect; inconclusive = small, poorly fitted or top-dose-only effect; inactive = no such curve, though single readings can be large or run the other way. So high a share suggests a set chosen from earlier hits. This is one part of the list.

Experiment: qHTS of small molecules that selectively kill Giardia lamblia: Hit Validation.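 Note: viability measured as ATP content by luminescence so killing lowers signal; trophozoites exposed to compounds for 48 h anaerobically at 37 °C; nearly all actives have a fitted effect of over 65% in size.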
Details: Giardia lamblia trophozoite viability, dose-response; series mostly up to 38.3 µM
In short: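 Luminescence from cellular ATP indicates surviving trophozoites (100 cells/well) following 48 hrs anaerobic compound treatment at 37 deg C; signal develops 15-30 min at room temperature.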
Potency is the fitted concentration of half-maximal effect.

| Compound | Potency |
| --- | --- |
| O=c1c2c([N+](=O)[O-])cc([N+](=O)[O-])cc2nc2ccccn12 | 2.59 µM (active) |
| O=C(Nc1nc2c(F)cc(F)cc2s1)c1ccc([N+](=O)[O-])o1 | 1.16 µM (active) |
| O=C(c1ccco1)N1CCN(c2c([N+](=O)[O-])nn(-c3cccc(Cl)c3)[n+]2[O-])CC1 | 2.59 µM (active) |
| COc1cc2c3c(c1OC)C1(C=CC(=NNC(N)=O)C=C1)CC3N(C(C)=O)CC2 (stereo unspecified) | inactive |
| O=C(NCC1CCCO1)c1ccc([N+](=O)[O-])o1 (stereo unspecified) | 1.16 µM (active) |
| Cc1cc(N2CCN(C)CC2)nc2ccc(NC(=S)N3CCN(c4ccc(F)cc4)CC3)cc12 | 1.3 µM (active) |
| C[n+]1ccnc2ccccc21 | 2.59 µM (active) |
| Cc1cccc(NC(=O)c2ccc([N+](=O)[O-])o2)c1C | 1.83 µM (active) |
| O=C(COc1cccnc1[N+](=O)[O-])Nc1ncc(Cl)cc1Cl | 4.6 µM (active) |
| Cc1nc2cc(NC(=O)c3ccc([N+](=O)[O-])s3)ccc2s1 | 0.65 µM (active) |
| C=CCn1c(C)cc(C(=O)COc2ccc(C)nc2[N+](=O)[O-])c1C | 0.46 µM (active) |
| O=C(Nc1ncc([N+](=O)[O-])s1)c1cccc([N+](=O)[O-])c1 | 0.29 µM (active) |
| COC(=O)/C(=C\c1ccc([N+](=O)[O-])o1)NC(=O)c1ccccc1 | 1.03 µM (active) |
| Cc1ccc(C2=NCCn3c2c2ccc(C(F)(F)F)cc2[n+]3[O-])cc1 | 0.13 µM (active) |
| O=C(Nc1ccc2oc(-c3cccnc3)nc2c1)c1ccc([N+](=O)[O-])o1 | 0.918 µM (active) |
| N/C(=N/OC(=O)c1ccc(Cl)cc1)c1ncc([N+](=O)[O-])s1 | 1.3 µM (active) |
| COc1ccc2nc(C)cc(N/N=C/c3ccc(F)cc3)c2c1 | 1.16 µM (active) |
| CC(NC(=O)c1ccc([N+](=O)[O-])o1)C12CC3CC(CC(C3)C1)C2 (stereo unspecified) | 0.918 µM (active) |
| Cc1ccn(-c2ccc(NC(=O)c3cccs3)cc2)n1 | 16.3 µM (active) |

| Compound | Potency |
| --- | --- |
| O=C(CCCn1cnc([N+](=O)[O-])n1)Nc1cccc(Cl)c1Cl | 3.65 µM (active) |
| O=C(c1cc(Cl)ccc1Cl)N1CCN(Cc2ccccc2)CC1 | inactive |
| O=C(CCS(=O)(=O)Cc1ccccc1)Nc1ncc([N+](=O)[O-])s1 | 0.65 µM (active) |
| COc1ccccc1NC(=O)c1ccc([N+](=O)[O-])o1 | 1.45 µM (active) |
| Cc1ccc(C(=O)c2c3ccc([N+](=O)[O-])cc3[n+]([O-])n2CCC(N)=O)cc1 | 6.5 µM (active) |
| O=C(COc1cccnc1[N+](=O)[O-])NCc1ccco1 | 6.5 µM (active) |
| CN(CCc1ccccc1)C(=O)c1cccc(NC(=O)Cc2cccc(NC(=O)C3CCN(C(=O)C4CCCC4)CC3)c2)c1 | inactive |
| COc1ccc2c3n([n+]([O-])c2c1)CCN=C3c1ccc(Cl)cc1 | 0.579 µM (active) |
| N#C/C(=C\c1ccc(O)c([N+](=O)[O-])c1)C(=O)NCc1ccccc1 | 3.26 µM (active) |
| O=c1cc[nH]c2ccc([N+](=O)[O-])cc12 | 4.1 µM (active) |
| Cc1cc(N2CCN(C)CC2)nc2ccc(NC(=S)N3CCN(c4ccc(Cl)cc4)CC3)cc12 | 1.16 µM (active) |
| O=C(/C=C/c1ccc([N+](=O)[O-])cc1)Nc1ncc([N+](=O)[O-])s1 | 0.65 µM (active) |
| O=C(NCc1ccccc1CN1CCCC1)c1cccc(S(=O)(=O)N2CCCC2)c1 | inactive |
| COc1ccccc1CN=c1c([N+](=O)[O-])nn(-c2ccc3c(c2)OCCO3)n1O | 4.6 µM (active) |
| COc1ccc(CNC(=O)COc2cccnc2[N+](=O)[O-])cc1OC | 11.6 µM (active) |
| CCCC(=O)NC(=S)NNC(=O)c1ccc([N+](=O)[O-])cc1 | 0.41 µM (active) |
| Cc1ccc(-c2[nH][nH]c(=O)c(=O)c2N=Nc2ccccc2)cc1 | 1.3 µM (active) |
| CCc1ccc(C(=O)Nc2nc3ccccc3[nH]2)cc1 | 0.46 µM (active) |
| COc1cccc2c1C(CO)N1C(C#N)C3CC(C(=O)O)C(C1C2)N3C (stereo unspecified) | 1.16 µM (active) |

| Compound | Potency |
| --- | --- |
| CN1C(=O)/C(=C/c2ccc(O)c([N+](=O)[O-])c2)N(C)C1=S | 3.26 µM (active) |
| Cc1nc([N+](=O)[O-])cn1-c1nc2ccccn2c1[N+](=O)[O-] | 1.83 µM (active) |
| CC(=O)c1c(C)[nH]c(C(=O)OCC(=O)Nc2cc(Cl)ccc2[N+](=O)[O-])c1C | 2.31 µM (active) |
| COc1ccc(C(=O)C(C)OC(=O)CNC(=O)c2ccco2)cc1 (stereo unspecified) | 20.5 µM (active) |
| O=C(Nc1nc2c(Cl)cccc2s1)c1ccc([N+](=O)[O-])o1 | 1.45 µM (active) |
| CCCCNC(=O)/C(=C\c1ccc([N+](=O)[O-])o1)NC(=O)c1ccccc1 | 1.03 µM (active) |
| CCN(Cc1ccncc1)C(=O)CC1C(=O)NCCN1Cc1ccc(F)c(F)c1 (stereo unspecified) | inactive |
| O=[N+]([O-])c1nn(-c2ccc3c(c2)OCCO3)n(O)c1=NC1CCCCCC1 | 2.05 µM (active) |
| NC(=S)NN=C1CCCCCCCC1 | 23.1 µM (active) |
| O=C(CSc1nnc(NC(=O)c2c(F)cccc2F)s1)Nc1ccc(F)cc1 | inactive |
| O=C(CCC(=O)Nc1ccc(Cl)cc1Cl)N/N=C/c1ccc([N+](=O)[O-])o1 | 0.818 µM (active) |
| O=C(Nc1ncc([N+](=O)[O-])s1)C1CC(=O)N(c2ccc(F)cc2)C1 (stereo unspecified) | 1.03 µM (active) |
| COCCCn1[nH]c2c3c(ccc2c1=O)C(=O)c1ccccc1C3=O | 1.03 µM (active) |
| CC(Nc1nc(N2CCN(CCO)CC2)nc2ccccc12)c1ccccc1 (stereo unspecified) | 1.03 µM (active) |
| O=C(Nc1cccc2ncccc12)c1ccc([N+](=O)[O-])o1 | 0.918 µM (active) |
| O=C(CCS(=O)(=O)c1ccccc1)Nc1ncc([N+](=O)[O-])s1 | 1.16 µM (active) |
| COc1ccc(CCNC(=O)CSc2ccsc2[N+](=O)[O-])cc1OC | 0.516 µM (active) |
| O=[N+]([O-])c1ncc(Br)cc1Nc1ccccc1 | 0.516 µM (active) |
